Test results taken from PubChem BioAssay (NCATS).
Results filed as inconclusive are left out. Where a call stands in place of a potency, no number is given. Activity calls are given as the source filed them. Calls come from the whole dose curve; as a rule, active = well fitted curve in the direction sought with a large enough effect; inconclusive = small, poorly fitted or top-dose-only effect, or another doubt; inactive = no such curve, though single readings can be large; an effect the other way counts as inactive or inconclusive.

How the values were obtained:
[1] = Quantitative High-Throughput drug screen in 47 multiple myeloma cell lines against the NCATS MIPE library collection: KMM1_JCRB cell viability assay (AID 1918960); note: nearly all actives have a fitted effect of over 30% in size; note: potency is the fitted concentration of half-maximal effect
Method in brief: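 Myeloma cells, 500 per well, were exposed to MIPE 4.0 drugs by pin transfer for 48 h at 37 °C, 5% CO2. Viability was read as ATP luminescence with CellTiter-Glo, normalised to DMSO-only (100%) and medium-only (0%) wells.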

[2] = Quantitative High-Throughput drug screen in 47 multiple myeloma cell lines against the NCATS MIPE library collection: Karpas417_ECACC cell viability assay (AID 1918961); settings: Karpas417 myeloma viability, CellTiter-Glo ATP luminescence, 48 h; viability (% of DMSO): at 45.8 µM (top of the series); note: potency is the fitted concentration of half-maximal effect
Method in brief: (§1)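 We plated 500 myeloma cells per well, pinned in MIPE 4.0 compounds, and incubated for 48 hours at 37C. ATP was then quantified with CellTiter-Glo, with DMSO and media-only wells defining 100% and 0%.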

[3] = Quantitative High-Throughput drug screen in 47 multiple myeloma cell lines against the NCATS MIPE library collection: JIM3_ECACC cell viability assay (AID 1918963; note: nearly all actives have a fitted effect of over 35% in size; note: potency is the fitted concentration of half-maximal effect)
Method in brief: (§2)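 Primary qHTS used for cherry-picking: cells at 500/well, library compounds for 48 h (37C, 5% CO2), luminescent ATP assay.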

[4] = Quantitative High-Throughput drug screen in 47 multiple myeloma cell lines against the NCATS MIPE library collection: JJN3_DSMZ cell viability assay (AID 1918966; note: nearly all actives have a fitted effect of over 50% in size; note: potency is the fitted concentration of half-maximal effect)
Method in brief: (§3)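 Inhibition of cell viability is measured here. Each line was plated at 500 cells per well, treated with MIPE 4.0 drugs, kept 48 hours at 37C, then assayed for ATP content by CellTiter-Glo luminescence.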

[5] = Quantitative High-Throughput drug screen in 47 multiple myeloma cell lines against the NCATS MIPE library collection: Karpas25_ECACC cell viability assay (AID 1918968; note: nearly all actives have a fitted effect of over 35% in size; note: potency is the fitted concentration of half-maximal effect)
Method in brief: as §3

[6] = Quantitative High-Throughput drug screen in 47 multiple myeloma cell lines against the NCATS MIPE library collection: KMS27_JCRB cell viability assay (AID 1918970); note: nearly all actives have a fitted effect of over 30% in size; note: potency is the fitted concentration of half-maximal effect
Method in brief: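 KMS27_JCRB myeloma cells, 500 per well, exposed 48 h at 37 C, 5% CO2 to MIPE 4.0 compounds. Viability from ATP by CellTiter-Glo luminescence, normalized to DMSO (100%) and medium-only (0%) wells.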

[7] = Quantitative High-Throughput drug screen in 47 multiple myeloma cell lines against the NCATS MIPE library collection: KMS12BM_JCRB cell viability assay (AID 1918971); note: nearly all actives have a fitted effect of over 35% in size; note: potency is the fitted concentration of half-maximal effect
Method in brief: (§4)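 Steps: seed 500 cells per well; pin-transfer MIPE 4.0 library; incubate 48 h at 37C, 5% CO2, humidified; add CellTiter-Glo, 5 min room temperature; read luminescence.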

[8] = Quantitative High-Throughput drug screen in 47 multiple myeloma cell lines against the NCATS MIPE library collection: KMS12PE_JCRB cell viability assay (AID 1918972); note: nearly all actives have a fitted effect of over 30% in size; note: potency is the fitted concentration of half-maximal effect
Method in brief: as §1

[9] = Quantitative High-Throughput drug screen in 47 multiple myeloma cell lines against the NCATS MIPE library collection: KMS20_JCRB cell viability assay (AID 1918973); note: nearly all actives have a fitted effect of over 45% in size; note: potency is the fitted concentration of half-maximal effect
Method in brief: as §3

[10] = Quantitative High-Throughput drug screen in 47 multiple myeloma cell lines against the NCATS MIPE library collection: KMS26_JCRB cell viability assay (AID 1918975); note: nearly all actives have a fitted effect of over 45% in size; note: potency is the fitted concentration of half-maximal effect
Method in brief: as §4

[11] = Quantitative High-Throughput drug screen in 47 multiple myeloma cell lines against the NCATS MIPE library collection: MMM1_PLB cell viability assay (AID 1918976); note: potency is the fitted concentration of half-maximal effect; nearly all actives have a fitted effect of over 35% in size
Method in brief: (§5)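 Plated at 500 cells per well, myeloma lines received MIPE 4.0 compounds by pin tool. Following 48 h culture at 37 °C, CellTiter-Glo luminescence gave viability relative to DMSO and media-only controls.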

[12] = Quantitative High-Throughput drug screen in 47 multiple myeloma cell lines against the NCATS MIPE library collection: MOLP8_DSMZ cell viability assay (AID 1918977); note: nearly all actives have a fitted effect of over 45% in size; note: potency is the fitted concentration of half-maximal effect
Method in brief: as §5

[13] = Quantitative High-Throughput drug screen in 47 multiple myeloma cell lines against the NCATS MIPE library collection: NCIH929_DSMZ cell viability assay (AID 1918978); note: nearly all actives have a fitted effect of over 35% in size; note: potency is the fitted concentration of half-maximal effect
Method in brief: as §5

[14] = Quantitative High-Throughput drug screen in 47 multiple myeloma cell lines against the NCATS MIPE library collection: OCIMY1_PLB cell viability assay (AID 1918979); note: nearly all actives have a fitted effect of over 35% in size; note: potency is the fitted concentration of half-maximal effect
Method in brief: as §5

[15] = Quantitative High-Throughput drug screen in 47 multiple myeloma cell lines against the NCATS MIPE library collection: MM1S_ATCC cell viability assay (AID 1918980); note: nearly all actives have a fitted effect of over 45% in size; note: potency is the fitted concentration of half-maximal effect
Method in brief: as §5

[16] = Quantitative High-Throughput drug screen in 47 multiple myeloma cell lines against the NCATS MIPE library collection: INA6_PLB cell viability assay (AID 1918965; note: nearly all actives have a fitted effect of over 55% in size)
Method in brief: as §1

[17] = Quantitative High-Throughput drug screen in 47 multiple myeloma cell lines against the NCATS MIPE library collection: H1112_PLB cell viability assay (AID 1918967; note: nearly all actives have a fitted effect of over 30% in size)
Method in brief: as §3

[18] = Quantitative High-Throughput drug screen in 47 multiple myeloma cell lines against the NCATS MIPE library collection: KHM11_PLB cell viability assay (AID 1918962); note: nearly all actives have a fitted effect of over 35% in size
Method in brief: as §2

| Compound | Potency [1] | Potency [2] | Potency [3] | Potency [4] | Potency [5] | Potency [6] | Potency [7] | Potency [8] | Potency [9] | Potency [10] | Potency [11] | Potency [12] | Potency [13] | Potency [14] | Potency [15] | Potency [16] | Potency [17] | Potency [18] |
| --- | --- | --- | --- | --- | --- | --- | --- | --- | --- | --- | --- | --- | --- | --- | --- | --- | --- | --- |
| CC[C@@]1(O)C(=O)OCc2c1cc1n(c2=O)Cc2cc3ccccc3nc2-1 | 105 nM (active) | 296 nM (active) | 264 nM (active) | 743 nM (active) | 83.3 nM (active) | 16.6 nM (active) | 166 nM (active) | 132 nM (active) | 209 nM (active) | 2350 nM (active) | 935 nM (active) | 132 nM (active) | 105 nM (active) | 418 nM (active) | 23.5 nM (active) | – | – | – |
| CN(C)[C@@H]1C(=O)C(C(N)=O)=C(O)[C@@]2(O)C(=O)C3=C(O)c4c(O)cccc4[C@@](C)(O)[C@H]3[C@H](O)[C@@H]12 | inactive | inactive | – | 9350 nM (active) | – | inactive | – | inactive | – | inactive | 10500 nM (active) | 11800 nM (active) | – | inactive | 5900 nM (active) | inactive | – | – |
| COc1ccc(CC2NCCc3cc(OC)c(OC)cc32)cc1OC (stereo unspecified) | inactive | inactive | inactive | – | – | inactive | inactive | inactive | – | inactive | – | inactive | – | – | – | – | inactive | – |
| CCc1c(C(=O)C(N)=O)c2c(OCC(=O)O)cccc2n1Cc1ccccc1 | inactive | inactive | inactive | inactive | inactive | inactive | inactive | inactive | inactive | inactive | – | – | inactive | inactive | inactive | inactive | inactive | – |
| C[C@H]([C@H](O)CCC(C)(C)O)[C@H]1CC[C@@]2(O)C3=CC(=O)[C@@H]4C[C@@H](O)[C@@H](O)C[C@]4(C)[C@@H]3CC[C@]12C | inactive | – | inactive | – | inactive | inactive | – | inactive | – | inactive | 14800 nM (active) | – | inactive | inactive | inactive | – | inactive | inactive |
| C1=C2CCCN[C@H]2[C@@H]2C[C@H]1[C@@H]1CCCCN1C2 | inactive | inactive | inactive | inactive | inactive | inactive | – | inactive | – | inactive | – | inactive | inactive | inactive | inactive | – | inactive | inactive |
